Reference: PubChem BioAssay (NCATS)
Several values for one entry are separate records, joined by “and”; a condition that tells them apart may be missing. Equal values may be shown once. Records with an inconclusive call do not appear. Activity calls are given as the source filed them. Unless noted, calls follow the shape of the dose curve; as a rule, active = well fitted curve in the direction sought with a large enough effect; inconclusive = small, poorly fitted or top-dose-only effect, or another doubt; inactive = no such curve, though single readings can be large; an effect the other way counts as inactive or inconclusive.

Tests used:
[1] = target: Peroxisome proliferator-activated receptor delta (Homo sapiens) (UniProt Q03181); assay: qHTS assay for small molecule agonists of peroxisome proliferator-activated receptor delta signaling (AID 588534; calls by dose curve;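 also: 0% = DMSO basal wells and 100% = positive control agonist at 10 µM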)
Sequence of Peroxisome proliferator-activated receptor delta (Homo sapiens) (Q03181 whole entry, looked up): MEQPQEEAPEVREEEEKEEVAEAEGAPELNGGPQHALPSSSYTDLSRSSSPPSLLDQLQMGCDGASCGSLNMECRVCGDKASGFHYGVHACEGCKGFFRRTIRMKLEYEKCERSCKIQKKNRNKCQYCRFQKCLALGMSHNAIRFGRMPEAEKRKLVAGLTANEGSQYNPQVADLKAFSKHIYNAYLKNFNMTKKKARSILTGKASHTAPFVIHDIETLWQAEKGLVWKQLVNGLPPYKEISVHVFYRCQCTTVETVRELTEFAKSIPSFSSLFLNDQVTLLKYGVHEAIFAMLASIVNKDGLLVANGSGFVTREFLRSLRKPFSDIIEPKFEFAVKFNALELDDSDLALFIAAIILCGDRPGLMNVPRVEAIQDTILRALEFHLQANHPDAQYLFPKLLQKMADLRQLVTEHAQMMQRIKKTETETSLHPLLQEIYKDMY
Procedure, shortened: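 Reporter cells were plated and held 5 hrs at 37 C before compounds were added. After 18 hrs at 37 C, CCF4 dye was loaded for 2 hrs at RT and fluorescence measured.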

[2] = Cell Viability - N2a (AID 540); details: N2a mouse neuroblastoma cell viability; at 92.2 µM (top of the series);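 also: cells exposed to compound for 40 h at 37 °C; plate controls were DMSO alone for no effect and tamoxifen control for full effect; nearly all actives have a fitted effect of over 45% in size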
Procedure, shortened: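 First, 1500 N2a cells per well incubate 5 hr at 37 °C; next, compounds are added and incubated 40 hr at 37 °C; finally CellTiter-Glo is added and luminescence read after 20 min, with AC50 derived by Hill modeling.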

[3] = Cellular Toxicity (caspase-3) HepG2 (AID 654);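 also: cells exposed to compound for 16 hours before reading; 0% = DMSO alone and 100% = caspase signal from 100 µM tamoxifen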
Procedure, shortened: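 qHTS, HepG2, 1500 cells/well, complete medium; cpd 16 h 37 °C; Caspase-Glo 3/7, 20 min RT; lum. Norm: DMSO vs 100 uM tamoxifen; AC50 Hill fit.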

[4] = Cellular Toxicity (caspase-3) Hek293 (AID 664);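 also: cells exposed to compound for 16 h at 37 °C before readout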
Procedure, shortened: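 Activation of caspase-3/7 is measured as increased luminescence from cleaved peptide-aminoluciferin substrate in HEK293 cells treated 16 hours at 37 °C. AC50 values come from Hill-equation fits of concentration-response data.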

[5] = MultiTox-Fluor Cytotoxicity Assay - LYMP1-002 - Live Cells (AID 955); also: % is scaled to controls: 0 for no effect and ±100 for the full control effect
Procedure, shortened: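 Cytotoxicity in the human lymphoblastoid line LYMP1-002 is measured as loss of live-cell protease activity after 16 h treatment in complete culture medium. AC50 is derived from Hill-equation fits of qHTS concentration-response data.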

[6] = MultiTox-Fluor Cytotoxicity Assay - LYMP1-002 - Dead Cells (AID 960);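 also: 0% = DMSO and 100% = tetraoctylammonium bromide; nearly all actives have a fitted effect of over 60% in size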
Procedure, shortened: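 Acute cytotoxicity in a human lymphoblastoid line is scored as rising dead-cell protease signal after 16 hr exposure at 37 C, measured fluorometrically (485/520).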

[7] = MultiTox-Fluor Cytotoxicity Assay - LYMP1-003 - Live Cells (AID 962);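 also: 0% = DMSO only and full loss = 92 µM tetraoctylammonium bromide; cytotoxic hits lower the live-cell protease signal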
Procedure, shortened: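 Cells plated at 2500 per well and incubated 5 hr; compounds added and incubated 16 hr at 37 C; MultiTox-Fluor reagent added for 60 min at room temperature; fluorescence of liberated AFC measured at 405/510 nm.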

[8] = Cell Viability - LYMP1-003 - Assay at 24 hr (AID 963);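 also: plate controls were DMSO only for no effect and tetraoctylammonium bromide positive control for full effect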
Procedure, shortened: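 Acute toxicity in LYMP1-003 lymphoblastoid cells: 24 hr compound treatment at 37 C, ATP measured with CellTiter-Glo after 30 min at room temperature. AC50 derived by fitting the Hill equation to qHTS titrations.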

[9] = Cell Viability - LYMP2-003 (AID 965);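 also: cells exposed to compounds for 24 h before reading; 0% = DMSO only and full effect = 92 µM tetraoctylammonium bromide; nearly all actives have a fitted effect of over 50% in size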
Procedure, shortened: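 Human lymphoblastoid LYMP2-003 cells, 2500/well, exposed to compounds for 24 h at 37 C in complete medium. Viability read as intracellular ATP by CellTiter-Glo luminescence; AC50 from Hill-equation fits of qHTS concentration-response data.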

[10] = Cell Viability - LYMP2-005 (AID 967);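 also: plate controls were DMSO only for no effect and 92 µM tetraoctylammonium bromide control for full effect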
Procedure, shortened: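 Human lymphoblastoid LYMP2-005 cells, 2,500 per well in complete medium, rested 5 h at 37C then compound-treated 24 h at 37C. Intracellular ATP read by CellTiter-Glo luminescence after 30 min at room temperature; AC50 from Hill-equation fits of concentration-response data.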

[11] = Cell Viability - LYMP2-011 (AID 969);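 also: 0% = DMSO only and full inhibition = 92 µM tetraoctylammonium bromide; nearly all actives have a fitted effect of over 60% in size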
Procedure, shortened: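 Acute toxicity is scored as a concentration-dependent drop in intracellular ATP of a human lymphoblastoid line after 24 hr treatment. Values are AC50s modeled with the Hill equation.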

[12] = Cell Viability - LYMP2-013 (AID 970);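 also: 0% = DMSO only and full inhibition = tetraoctylammonium bromide control; nearly all actives have a fitted effect of over 55% in size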
Procedure, shortened: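 Acute toxicity was measured in human lymphoblastoid cells (2500/well) exposed to compound titrations for 24 hr, with ATP luminescence (CellTiter-Glo) as read-out and AC50 fitted by Hill equation.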

[13] = Cell Viability - LYMP2-015 (AID 971);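 also: 0% = DMSO only and full effect = 92 µM tetraoctylammonium bromide; nearly all actives have a fitted effect of over 55% in size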
Procedure, shortened: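 Acute toxicity was scored as a concentration-dependent drop in intracellular ATP in lymphoblastoid cells after 24 hr compound exposure in complete medium. Detection used CellTiter-Glo luciferase luminescence.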

[14] = Cell Viability - LYMP2-025 (AID 976);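 also: plate controls were DMSO only for no effect and tetraoctylammonium bromide control for full effect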
Procedure, shortened: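 In qHTS format, LYMP2-025 lymphoblastoid cells in complete culture medium received compound for 24 hr; ATP-based CellTiter-Glo signal gave viability, with AC50 derived by Hill equation.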

[15] = Cell Viability - LYMP2-006 (AID 978); also: % is scaled to controls: 0 for no effect and ±100 for the full control effect; nearly all actives have a fitted effect of over 60% in size
Procedure, shortened: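 Human lymphoblastoid cells (LYMP2-006), 2500/well in complete medium, were treated with compound for 24 hr at 37 C. Cellular ATP was read by CellTiter-Glo luminescence after 30 min, and AC50 values came from Hill-equation fits of concentration-response data.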

[16] = Cell Viability - LYMP2-008 (AID 980); also: % is scaled to controls: 0 for no effect and ±100 for the full control effect; nearly all actives have a fitted effect of over 60% in size
Procedure, shortened: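 Acute cytotoxicity is scored as concentration-dependent loss of cellular ATP in a human lymphoblastoid line after 24 hr treatment at 37 C. ATP is quantified by luciferase luminescence.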

[17] = Cell Viability - LYMP1-002 - Assay at 24 hr (AID 993); also: % is scaled to controls: 0 for no effect and ±100 for the full control effect
Procedure, shortened: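 qHTS, LYMP1-002 lymphoblastoid, 24 h cpd, 37 C, CellTiter-Glo ATP luminescence; AC50 via Hill eq.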

[18] = Cell Viability - LYMP1-002 - Assay at 40 hr (AID 994)
Procedure, shortened: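 Viability in the human lymphoblastoid line was measured as intracellular ATP via CellTiter-Glo after 40 hr compound exposure. Tetraoctylammonium bromide served as positive control.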

[19] = target: Peroxisome proliferator-activated receptor alpha (Homo sapiens) (UniProt Q07869); assay: qHTS assay for small molecule agonists of the peroxisome proliferator-activated receptor alpha (PPARalpha) signaling pathway (AID 651778); details: PathHunter PPARalpha complementation, chemiluminescence, 6 h; active compounds read high; also: % of control where 0% means no effect
Sequence of Peroxisome proliferator-activated receptor alpha (Homo sapiens) (Q07869 whole entry, looked up): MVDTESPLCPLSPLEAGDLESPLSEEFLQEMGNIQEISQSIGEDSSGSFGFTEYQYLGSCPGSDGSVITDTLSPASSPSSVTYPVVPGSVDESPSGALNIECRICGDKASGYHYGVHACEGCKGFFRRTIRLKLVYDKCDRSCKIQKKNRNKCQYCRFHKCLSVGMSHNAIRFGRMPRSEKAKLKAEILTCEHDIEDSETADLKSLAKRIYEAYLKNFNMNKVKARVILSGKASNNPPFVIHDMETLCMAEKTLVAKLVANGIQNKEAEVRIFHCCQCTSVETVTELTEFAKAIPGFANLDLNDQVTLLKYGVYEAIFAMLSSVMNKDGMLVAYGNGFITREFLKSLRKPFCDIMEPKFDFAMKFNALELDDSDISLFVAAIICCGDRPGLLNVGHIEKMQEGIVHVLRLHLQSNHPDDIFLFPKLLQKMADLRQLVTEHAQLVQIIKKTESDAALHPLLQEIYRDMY
Procedure, shortened: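 Chemiluminescence from complemented enzyme reported PPARalpha activation in cells after 6 hr of compound treatment at 37 C. The detection reagent was incubated for 60 min at room temperature, and compounds were scored as agonists.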

[20] = qHTS assay for small molecule agonists of the antioxidant response element (ARE) signaling pathway measured by Nrf2-dependant transcriptional activity (AID 720636; active = well fitted curve in the direction sought with a large enough effect in the repeat runs; an effect the other way counts as inactive or inconclusive;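 also: HepG2 cells with an ARE-driven luciferase reporter; % of control where 0% means no effect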)
Procedure, shortened: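 We exposed ARE-luc HepG2 cells, seeded in assay medium with 1% dialyzed FBS and allowed 6 hr to adhere, to test compounds overnight (16 hr, 37 C) before measuring luciferase with ONE-Glo.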

C=C(C)C1CC=C(C)C(O)C1 (stereo not given)
inactive: outcome [1]

COc1ccc(/C=C/c2cc(OC)cc(=O)o2)cc1
inactive: outcome [1]

Oc1cccc(O)c1O
inactive: outcome [1]

COC1=CC(=O)O[C@@H](/C=C/c2ccc3c(c2)OCO3)C1
inactive: activity change, negative = cytotoxicity [2] -10.4% | outcome [3] | outcome [4] | outcome [5] | Potency [6] | Potency [7] | Potency [8] | Potency [9] | Potency [10] | Potency [11] | Potency [12] | Potency [13] | Potency [14] | Potency [15] | Potency [16] | Potency [17] | Potency [18] | outcome [1] | max response [19] -0.53% | outcome [20]

C=C(C)[C@H]1CC=C(C)C(=O)C1
inactive: outcome [1]

CC(C)(c1ccccc1)c1ccc(O)cc1
inactive: activity change, negative = cytotoxicity [2] -9.3% | outcome [5] | Potency [6] | Potency [7] | Potency [8] | Potency [9] | Potency [10] | Potency [11] | Potency [12] | Potency [13] | Potency [14] | Potency [15] | Potency [16] | Potency [17] | Potency [18] | outcome [1] | max response [19] -2.53% and 0.007% | outcome [20]

CCCCOCCOP(=O)(OCCOCCCC)OCCOCCCC
inactive: activity change, negative = cytotoxicity [2] -1.66% | outcome [3] | outcome [4] | outcome [5] | Potency [6] | Potency [7] | Potency [8] | Potency [9] | Potency [10] | Potency [11] | Potency [12] | Potency [13] | Potency [14] | Potency [15] | Potency [16] | Potency [17] | Potency [18] | outcome [1] | max response [19] 5.47% and -1.69% | outcome [20]

N#CCCCl
inactive: activity change, negative = cytotoxicity [2] -2.76% and -3.85% | outcome [3] | outcome [4] | outcome [5] | Potency [6] | Potency [7] | Potency [8] | Potency [9] | Potency [10] | Potency [11] | Potency [12] | Potency [13] | Potency [14] | Potency [15] | Potency [16] | Potency [17] | Potency [18] | max response [19] -3.2% and -4.12% | outcome [20]

Nc1ccc(Br)cc1
inactive: activity change, negative = cytotoxicity [2] -2.5% | outcome [3] | outcome [4] | outcome [5] | Potency [6] | Potency [7] | Potency [8] | Potency [9] | Potency [10] | Potency [11] | Potency [12] | Potency [13] | Potency [14] | Potency [15] | Potency [16] | Potency [17] | Potency [18] | outcome [1] | max response [19] -1.52% | outcome [20]

CCOP(=S)(OCC)SCSC(C)(C)C
inactive: activity change, negative = cytotoxicity [2] -4.96% | outcome [3] | outcome [4] | outcome [5] | Potency [6] | Potency [7] | Potency [8] | Potency [9] | Potency [10] | Potency [11] | Potency [12] | Potency [13] | Potency [14] | Potency [15] | Potency [16] | Potency [17] | Potency [18] | outcome [1] | max response [19] -1.59% and -3.9% | outcome [20]

Nc1c(Cl)c(Cl)nc(C(=O)O)c1Cl
inactive: activity change, negative = cytotoxicity [2] -4.43% | outcome [3] | outcome [4] | outcome [5] | Potency [6] | Potency [7] | Potency [8] | Potency [9] | Potency [10] | Potency [11] | Potency [12] | Potency [13] | Potency [14] | Potency [15] | Potency [16] | Potency [17] | Potency [18] | outcome [1] | max response [19] 0.0872% and -2.27% and -1.09% | outcome [20]

O=C=NC1CCCCC1
inactive: activity change, negative = cytotoxicity [2] -6.26% and 7.73% | outcome [3] | outcome [4] | outcome [5] | Potency [6] | Potency [7] | Potency [8] | Potency [9] | Potency [10] | Potency [11] | Potency [12] | Potency [13] | Potency [14] | Potency [15] | Potency [16] | Potency [17] | Potency [18] | outcome [1] | max response [19] 0.341% and -3.39% | outcome [20]

CCCC(=O)Cl
inactive: activity change, negative = cytotoxicity [2] 1.63% | outcome [3] | outcome [4] | outcome [5] | Potency [6] | Potency [7] | Potency [8] | Potency [9] | Potency [10] | Potency [11] | Potency [12] | Potency [13] | Potency [14] | Potency [15] | Potency [16] | Potency [17] | Potency [18] | outcome [1] | max response [19] -5.49% | outcome [20]

C=CC(=O)OCC
inactive: activity change, negative = cytotoxicity [2] -4.3% | outcome [3] | outcome [4] | outcome [5] | Potency [6] | Potency [7] | Potency [8] | Potency [9] | Potency [10] | Potency [11] | Potency [12] | Potency [13] | Potency [14] | Potency [15] | Potency [16] | Potency [17] | Potency [18] | outcome [1] | max response [19] -5.18% | outcome [20]

CCOP(=S)(OCC)Oc1ccc([N+](=O)[O-])cc1
inactive: outcome [3] | outcome [4] | outcome [5] | Potency [6] | Potency [7] | Potency [8] | Potency [9] | Potency [10] | Potency [11] | Potency [12] | Potency [13] | Potency [14] | Potency [15] | Potency [16] | Potency [17] | Potency [18] | outcome [1] | max response [19] -0.408% and 4.67% and -3.29% | outcome [20]

O=NN(c1ccccc1)c1ccccc1
inactive: activity change, negative = cytotoxicity [2] 2.63% | outcome [3] | outcome [4] | outcome [5] | Potency [6] | Potency [7] | Potency [8] | Potency [9] | Potency [10] | Potency [11] | Potency [12] | Potency [13] | Potency [14] | Potency [15] | Potency [16] | Potency [17] | Potency [18] | outcome [1] | max response [19] 3.69% and -0.619% | outcome [20]
